What is called AC50 is the midpoint of the concentration-response curve, whichever way the signal moves.

In PubChem BioAssay (EPA / NIEHS) one finds outcome and AC50 data, which are given here for 15 compounds.

The target of assay [1] is human Matrix Metalloproteinase-9 (MMP9), MMP9 (gene 4318) (UniProt P14780). Description: NVS_ENZ_hMMP9: NovaScreen (NVS) Enzymatic Assay for human Matrix Metalloproteinase-9 (MMP9) (AID 2283190).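 Further: cell-free recombinant MMP9 protease activity read by fluorescent substrate signal; active means inhibition seen as loss of fluorescence signal versus DMSO.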 The gist of the method: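 Inhibition was scored as loss of fluorescence signal against DMSO controls. The recombinant protease was exposed to chemicals for 1 hour before reading; initial testing used 25 uM in duplicate.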
Chain of human Matrix Metalloproteinase-9 (MMP9), MMP9 (gene 4318) (P14780 whole entry, looked up): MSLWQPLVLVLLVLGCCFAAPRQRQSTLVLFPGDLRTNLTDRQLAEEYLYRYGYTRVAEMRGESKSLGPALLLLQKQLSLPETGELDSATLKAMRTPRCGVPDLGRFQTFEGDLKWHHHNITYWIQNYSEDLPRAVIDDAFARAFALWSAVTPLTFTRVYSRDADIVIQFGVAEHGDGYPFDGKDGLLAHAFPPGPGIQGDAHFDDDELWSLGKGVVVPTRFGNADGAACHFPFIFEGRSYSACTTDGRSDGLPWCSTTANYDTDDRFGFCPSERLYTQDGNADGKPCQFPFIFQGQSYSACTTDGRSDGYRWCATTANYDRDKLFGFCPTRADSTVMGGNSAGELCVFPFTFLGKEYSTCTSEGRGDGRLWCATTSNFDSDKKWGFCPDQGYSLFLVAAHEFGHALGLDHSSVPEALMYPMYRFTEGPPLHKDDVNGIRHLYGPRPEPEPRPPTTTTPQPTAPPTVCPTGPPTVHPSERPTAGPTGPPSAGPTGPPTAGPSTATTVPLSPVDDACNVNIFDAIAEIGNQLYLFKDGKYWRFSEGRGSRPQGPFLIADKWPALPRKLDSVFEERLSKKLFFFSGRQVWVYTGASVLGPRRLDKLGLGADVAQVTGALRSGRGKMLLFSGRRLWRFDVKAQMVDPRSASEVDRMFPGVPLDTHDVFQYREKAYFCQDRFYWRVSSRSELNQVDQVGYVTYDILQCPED

The target in assay [2] is human Phosphodiesterase 10 (PDE10), PDE10A (gene 10846) (UniProt Q9Y233). Description: NVS_ENZ_hPDE10: NovaScreen (NVS) Enzymatic Assay for human Phosphodiesterase 10 (PDE10) (AID 2283195). The gist of the method: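 Biochemical single-readout PDE10A assay, cell-free, extracted protein. Compounds first screened at 25 uM in duplicate, hits then titrated to 50 uM max. Activity measured after 1 h; loss-of-signal fitted against DMSO negative control.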
Chain of human Phosphodiesterase 10 (PDE10), PDE10A (gene 10846) (Q9Y233 whole entry, looked up): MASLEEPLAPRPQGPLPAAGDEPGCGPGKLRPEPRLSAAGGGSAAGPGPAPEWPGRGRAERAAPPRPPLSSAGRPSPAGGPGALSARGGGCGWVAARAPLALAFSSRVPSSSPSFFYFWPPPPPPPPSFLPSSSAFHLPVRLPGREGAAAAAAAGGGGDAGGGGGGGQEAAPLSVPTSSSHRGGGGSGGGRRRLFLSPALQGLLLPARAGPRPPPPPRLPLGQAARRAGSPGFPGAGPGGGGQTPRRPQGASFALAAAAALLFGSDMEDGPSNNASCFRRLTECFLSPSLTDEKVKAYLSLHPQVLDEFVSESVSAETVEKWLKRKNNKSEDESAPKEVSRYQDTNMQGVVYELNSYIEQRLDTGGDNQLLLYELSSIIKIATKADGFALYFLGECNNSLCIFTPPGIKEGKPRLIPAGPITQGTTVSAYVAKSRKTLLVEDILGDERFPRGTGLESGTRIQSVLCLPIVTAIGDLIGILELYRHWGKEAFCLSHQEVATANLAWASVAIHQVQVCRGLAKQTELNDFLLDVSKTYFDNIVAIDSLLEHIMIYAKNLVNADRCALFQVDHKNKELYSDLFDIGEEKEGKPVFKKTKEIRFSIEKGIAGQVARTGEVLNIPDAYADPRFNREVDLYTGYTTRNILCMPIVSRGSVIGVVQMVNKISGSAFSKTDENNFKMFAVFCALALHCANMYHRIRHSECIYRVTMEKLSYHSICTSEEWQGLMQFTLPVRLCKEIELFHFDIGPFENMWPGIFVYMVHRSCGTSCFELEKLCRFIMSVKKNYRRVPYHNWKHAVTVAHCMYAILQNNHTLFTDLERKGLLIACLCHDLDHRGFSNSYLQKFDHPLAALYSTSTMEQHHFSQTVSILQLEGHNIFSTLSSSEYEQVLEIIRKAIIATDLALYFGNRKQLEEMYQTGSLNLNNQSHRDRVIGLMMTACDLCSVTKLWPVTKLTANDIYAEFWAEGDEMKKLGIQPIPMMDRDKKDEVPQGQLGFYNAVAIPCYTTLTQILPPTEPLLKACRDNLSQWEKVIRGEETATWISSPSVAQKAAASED

In assay [3] the target is human Phosphoinositide 3-kinase alpha (PI3Ka), PIK3CA (gene 5290) (UniProt P42336). The assay can be described thus: NVS_ENZ_hPI3Ka: NovaScreen (NVS) Enzymatic Assay for human Phosphoinositide 3-kinase alpha (PI3Ka) (AID 2283196). The gist of the method:
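Chemicals were first screened at 25 uM in duplicate, then hits were run as concentration series up to 50 uM. Enzyme activity was measured by fluorescence after mobility-shift separation, with loss of signal relative to DMSO taken as activity.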

Assay [4] concerns the target Mitogen-activated protein kinase 3 (Homo sapiens) (UniProt P27361). The assay can be described thus: NVS_ENZ_hMAPK3: NovaScreen (NVS) Enzymatic Assay for human Mitogen-Activated Protein Kinase 3 (MAPK 3) (AID 2283177). In a few lines: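 Chemicals were first tested in duplicate at 25 uM, with hits re-run as concentration series (max 50 uM). Recombinant enzyme activity, measured 1 h post-dose in a cell-free format, was read by fluorescence/mobility shift relative to DMSO.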

Assay [5] deals with Collagenase 3 (Homo sapiens) (UniProt P45452). Description: NVS_ENZ_hMMP13: NovaScreen (NVS) Enzymatic Assay for human Matrix Metalloproteinase-13 (MMP13) (AID 2283182). The gist of the method: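 Recombinant MMP13 cleaving fluorescent substrate, cell-free, measured 1 h after dosing. Primary duplicate screen at 25 uM; actives tested in concentration-response up to 50 uM; loss of signal relative to DMSO.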

The target of assay [6] is human Matrix Metalloproteinase-7 (MMP7), MMP7 (gene 4316) (UniProt P09237). Description: NVS_ENZ_hMMP7: NovaScreen (NVS) Enzymatic Assay for human Matrix Metalloproteinase-7 (MMP7) (AID 2283183). In a few lines: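 Compounds first tested at 25 uM in duplicate, then at up to 50 uM in concentration series if active. Protease activity measured by fluorescence intensity 1 h after dosing, with fitting relative to DMSO.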

Assay [7] addresses human Matrix Metalloproteinase-2 (MMP2), MMP2 (gene 4313) (UniProt P08253). The assay can be described thus: NVS_ENZ_hMMP2: NovaScreen (NVS) Enzymatic Assay for human Matrix Metalloproteinase-2 (MMP2) (AID 2283184). In a few lines:
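Compounds first screened in duplicate at a single 25 uM, with actives followed up in concentration series. Recombinant human MMP2 cleaves a fluorogenic substrate; fluorescence taken at 1 h, inhibition fitted relative to DMSO.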

Assay [8] addresses human Mitogen- and Stress-activated Protein Kinase-1 (Msk1), RPS6KA5 (gene 9252) (UniProt O75582). Description: NVS_ENZ_hMsk1: NovaScreen (NVS) Enzymatic Assay for human Mitogen- and Stress-activated Protein Kinase-1 (Msk1) (AID 2283187). In a few lines: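 Chemicals first run in duplicate at 25 uM, with actives followed up in singleton concentration series to 50 uM maximum. Enzyme activity came from substrate/product mobility-shift separation with fluorescence detection after 1 h incubation of the recombinant protein.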

The target of assay [9] is human Phosphodiesterase 4A1 (PDE4A1), PDE4A (gene 5141) (UniProt P27815). Description: NVS_ENZ_hPDE4A1: NovaScreen (NVS) Enzymatic Assay for human Phosphodiesterase 4A1 (PDE4A1) (AID 2283191). The gist of the method:
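Fluorescent substrate turnover by recombinant PDE4A1 read after 1 h by mobility-shift separation. Primary duplicate screen at 25 uM; hits retested in concentration series with a 50 uM maximum, relative to DMSO.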

In assay [10] the target is cAMP-dependent protein kinase catalytic subunit alpha (Homo sapiens) (UniProt P17612). The assay can be described thus: NVS_ENZ_hPKA: NovaScreen (NVS) Enzymatic Assay for human Protein Kinase A (PKA) (AID 2283192). In a few lines: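 Cell-free kinase activity read by fluorescence after mobility-shift separation of substrate and product, 1 h post-dosing. Single-concentration duplicate screen (25 uM) preceded singleton concentration series (top 50 uM); loss of signal versus DMSO.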

For assay [11], the target named is Tyrosine-protein phosphatase non-receptor type 13 (Homo sapiens) (UniProt Q12923). The assay can be described thus: NVS_ENZ_hPTPN13: NovaScreen (NVS) Enzymatic Assay for human Protein Tyrosine Phosphatase Non-receptor Type 13 (PTPN13) (AID 2283205). In a few lines:
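Screened first at a single 25 uM in duplicate; compounds passing the threshold (e.g. 30% inhibition) were rerun in concentration series, top 50 uM. Recombinant enzyme, fluorescent substrate, mobility-shift separation, 0.5 h read. Data fitted as inhibition relative to DMSO.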

Assay [12] deals with Tyrosine-protein phosphatase non-receptor type 14 (Homo sapiens) (UniProt Q15678). The assay can be described thus: NVS_ENZ_hPTPN14: NovaScreen (NVS) Enzymatic Assay for human Protein Tyrosine Phosphatase Non-receptor Type 14 (PTPN14) (AID 2283206). In a few lines: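 Fluorescent substrate turnover by recombinant human PTPN14 was measured 0.5 h after compound addition, with substrate and product separated by mobility shift. Single-point screening at 25 uM, then concentration-response up to 50 uM for chemicals meeting threshold (e.g., 30% inhibition).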

For assay [13], the target named is human Protein Tyrosine Phosphatase Receptor Type F (PTPRF), PTPRF (gene 5792) (UniProt P10586). Description: NVS_ENZ_hPTPRF: NovaScreen (NVS) Enzymatic Assay for human Protein Tyrosine Phosphatase Receptor Type F (PTPRF) (AID 2283213). The gist of the method: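 Cell-free fluorescence enzyme assay with recombinant protein and substrate; product separated by electrophoretic mobility shift. Read 1 h after dosing, single 25 uM duplicate screen, then concentration-response up to 50 uM; loss of signal vs DMSO.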

Assay [14] concerns the target human Protein Tyrosine Phosphatase Receptor Type M (PTPRM), PTPRM (gene 5797) (UniProt P28827). The assay can be described thus: NVS_ENZ_hPTPRM: NovaScreen (NVS) Enzymatic Assay for human Protein Tyrosine Phosphatase Receptor Type M (PTPRM) (AID 2283215). In a few lines: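 Read-out is fluorescence after electrophoretic separation of substrate and product, taken 1.33 h post-dosing with recombinant enzyme. Compounds screened at 25 uM in duplicate, then concentration series for actives; activity as signal loss relative to DMSO.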

Assay [15] concerns the target human Phosphodiesterase 5 (PDE5), PDE5A (gene 8654) (UniProt O76074). Description: NVS_ENZ_hPDE5: NovaScreen (NVS) Enzymatic Assay for human Phosphodiesterase 5 (PDE5) (AID 2283194). The gist of the method: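 Screening began in duplicate at 25 uM, with actives taken into concentration-response. Enzyme activity of recombinant PDE5 toward its substrate was measured at 1 h by fluorescence mobility-shift detection, relative to DMSO controls.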

Assay [16] concerns the target human Protein Tyrosine Phosphatase Non-receptor Type 6 (PTPN6), PTPN6 (gene 5777) (UniProt P29350). Description: NVS_ENZ_hPTPN6: NovaScreen (NVS) Enzymatic Assay for human Protein Tyrosine Phosphatase Non-receptor Type 6 (PTPN6) (AID 2283210). The gist of the method: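 Recombinant human PTPN6 from SF9 cells, enzyme activity followed by fluorescence after mobility-shift separation of substrate and product at 1.33 h. Chemicals first tested at a single 25 uM in duplicate, then confirmed across concentration series; loss of signal relative to DMSO.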

Several values for one entry are separate records, joined by “and”; a condition that tells them apart may be missing. Identical values can stand only once. Inconclusive results are not listed. Activity calls are given as the source filed them. How the source made its calls: active means hit-call score of the fitted dose curve at least 0.9, where 1 is the maximum; inconclusive means response in the unintended direction; inactive means score below 0.9.

Chain of human Phosphoinositide 3-kinase alpha (PI3Ka), PIK3CA (gene 5290) (P42336 whole entry, looked up): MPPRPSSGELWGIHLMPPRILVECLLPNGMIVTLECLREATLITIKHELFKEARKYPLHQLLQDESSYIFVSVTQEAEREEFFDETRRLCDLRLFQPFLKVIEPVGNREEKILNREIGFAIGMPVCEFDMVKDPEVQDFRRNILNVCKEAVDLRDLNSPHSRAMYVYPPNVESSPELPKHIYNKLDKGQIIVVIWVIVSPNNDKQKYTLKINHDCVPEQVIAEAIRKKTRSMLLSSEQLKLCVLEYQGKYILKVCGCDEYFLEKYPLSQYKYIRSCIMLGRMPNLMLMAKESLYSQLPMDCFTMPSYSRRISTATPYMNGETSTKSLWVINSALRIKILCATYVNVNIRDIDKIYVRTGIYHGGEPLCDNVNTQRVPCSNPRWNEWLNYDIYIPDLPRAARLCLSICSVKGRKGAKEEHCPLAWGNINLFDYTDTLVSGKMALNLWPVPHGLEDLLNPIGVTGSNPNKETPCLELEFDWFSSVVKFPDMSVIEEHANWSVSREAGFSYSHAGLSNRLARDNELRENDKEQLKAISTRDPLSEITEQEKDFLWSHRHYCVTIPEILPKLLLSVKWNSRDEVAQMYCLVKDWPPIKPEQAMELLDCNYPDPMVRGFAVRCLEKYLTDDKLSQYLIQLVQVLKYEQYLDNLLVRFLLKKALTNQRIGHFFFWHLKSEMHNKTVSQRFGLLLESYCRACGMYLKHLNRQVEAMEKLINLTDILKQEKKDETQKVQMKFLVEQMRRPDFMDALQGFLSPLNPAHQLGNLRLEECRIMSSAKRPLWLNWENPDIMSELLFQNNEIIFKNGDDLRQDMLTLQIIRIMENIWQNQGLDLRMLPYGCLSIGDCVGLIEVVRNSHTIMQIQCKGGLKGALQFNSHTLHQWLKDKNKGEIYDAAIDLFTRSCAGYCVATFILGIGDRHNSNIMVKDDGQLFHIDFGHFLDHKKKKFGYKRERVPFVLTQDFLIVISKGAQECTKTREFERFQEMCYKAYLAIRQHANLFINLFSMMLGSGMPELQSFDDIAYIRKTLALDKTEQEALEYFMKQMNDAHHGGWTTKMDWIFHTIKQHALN
Chain of human Protein Tyrosine Phosphatase Receptor Type M (PTPRM), PTPRM (gene 5797) (P28827 whole entry, looked up): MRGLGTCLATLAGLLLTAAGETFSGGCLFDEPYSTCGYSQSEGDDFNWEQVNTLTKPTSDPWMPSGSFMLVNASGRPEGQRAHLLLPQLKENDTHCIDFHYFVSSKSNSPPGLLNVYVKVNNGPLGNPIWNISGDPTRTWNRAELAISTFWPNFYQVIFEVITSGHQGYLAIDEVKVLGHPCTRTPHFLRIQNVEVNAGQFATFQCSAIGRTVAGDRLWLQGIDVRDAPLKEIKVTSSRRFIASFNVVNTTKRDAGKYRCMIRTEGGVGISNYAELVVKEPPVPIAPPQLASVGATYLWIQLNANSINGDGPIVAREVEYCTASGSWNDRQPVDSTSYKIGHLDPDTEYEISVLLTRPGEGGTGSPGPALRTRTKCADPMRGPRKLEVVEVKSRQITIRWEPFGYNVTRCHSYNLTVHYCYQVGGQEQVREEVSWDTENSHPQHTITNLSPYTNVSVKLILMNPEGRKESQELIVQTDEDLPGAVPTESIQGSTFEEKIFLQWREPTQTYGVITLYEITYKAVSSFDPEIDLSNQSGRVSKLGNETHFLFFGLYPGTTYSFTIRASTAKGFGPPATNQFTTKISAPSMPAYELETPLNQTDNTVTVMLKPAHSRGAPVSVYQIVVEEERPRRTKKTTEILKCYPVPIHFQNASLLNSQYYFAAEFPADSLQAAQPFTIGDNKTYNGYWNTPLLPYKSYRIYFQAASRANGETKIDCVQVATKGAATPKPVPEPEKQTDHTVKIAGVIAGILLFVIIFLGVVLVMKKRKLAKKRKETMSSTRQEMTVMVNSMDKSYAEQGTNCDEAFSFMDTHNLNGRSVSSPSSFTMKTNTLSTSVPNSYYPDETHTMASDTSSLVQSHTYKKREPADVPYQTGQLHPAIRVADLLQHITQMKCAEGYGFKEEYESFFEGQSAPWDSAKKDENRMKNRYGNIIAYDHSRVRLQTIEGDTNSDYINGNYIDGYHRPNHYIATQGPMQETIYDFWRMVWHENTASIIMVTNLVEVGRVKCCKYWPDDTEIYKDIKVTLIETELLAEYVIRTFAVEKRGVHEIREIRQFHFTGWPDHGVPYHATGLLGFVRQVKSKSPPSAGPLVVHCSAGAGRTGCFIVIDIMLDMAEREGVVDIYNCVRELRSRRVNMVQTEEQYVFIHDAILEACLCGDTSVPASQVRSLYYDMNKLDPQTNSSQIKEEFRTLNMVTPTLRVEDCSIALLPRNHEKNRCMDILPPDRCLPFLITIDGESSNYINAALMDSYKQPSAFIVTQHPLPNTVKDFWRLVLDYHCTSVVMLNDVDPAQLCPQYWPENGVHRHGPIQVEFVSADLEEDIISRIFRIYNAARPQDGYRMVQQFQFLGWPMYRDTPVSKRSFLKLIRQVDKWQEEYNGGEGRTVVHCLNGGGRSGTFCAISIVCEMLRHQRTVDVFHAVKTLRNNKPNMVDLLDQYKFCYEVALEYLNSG
Chain of human Protein Tyrosine Phosphatase Non-receptor Type 6 (PTPN6), PTPN6 (gene 5777) (P29350 whole entry, looked up): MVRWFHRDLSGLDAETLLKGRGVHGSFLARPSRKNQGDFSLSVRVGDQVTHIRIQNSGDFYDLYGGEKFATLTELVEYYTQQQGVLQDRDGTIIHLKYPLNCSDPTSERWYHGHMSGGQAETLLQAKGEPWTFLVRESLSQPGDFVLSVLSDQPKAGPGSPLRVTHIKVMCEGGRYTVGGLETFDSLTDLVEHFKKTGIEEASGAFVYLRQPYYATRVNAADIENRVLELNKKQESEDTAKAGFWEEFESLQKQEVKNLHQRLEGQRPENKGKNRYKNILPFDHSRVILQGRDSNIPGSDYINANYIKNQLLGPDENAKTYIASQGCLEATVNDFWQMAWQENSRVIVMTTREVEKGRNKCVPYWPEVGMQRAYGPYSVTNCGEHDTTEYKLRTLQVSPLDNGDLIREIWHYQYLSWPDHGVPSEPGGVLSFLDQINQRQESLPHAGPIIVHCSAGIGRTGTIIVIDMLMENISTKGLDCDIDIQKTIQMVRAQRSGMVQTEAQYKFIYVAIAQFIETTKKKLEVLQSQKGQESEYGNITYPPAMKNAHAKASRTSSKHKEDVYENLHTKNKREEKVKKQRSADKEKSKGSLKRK

Consider `CC(C)(O)CCc1ccccc1`, for which, in assay [1], the compound was called inactive.
Take `C=CCOCC(O)CO` (configuration not stated): the AC50 in [1] was 1.68 µM (active).
As for `CCCCCCOC(C)=O`, the call in assay [2] and in assay [3] was inactive.
Regarding `CC/C(=C(\c1ccccc1)c1ccc(OCCN(C)C)cc1)c1ccccc1`, the compound was classed as inactive in [4], in assay [6], in [7], in [8], in [1] and in [10]. The compound was classed as inactive in assay [12] and in [13]. For the same compound, the AC50 in assay [5] is 42.5 µM (active); in assay [9], 27.9 µM (active); in [2] it was 22.9 µM (active); in assay [3], 16.1 µM (active); in assay [11] it was 12.1 µM (active); in assay [14] it was 13.9 µM (active).
For the compound `C=CC(=O)OCC(CO)(COC(=O)C=C)COC(=O)C=C`, the AC50 in assay [1] was 10.5 µM (active). Besides, the compound was called inactive in assay [3].
With `CCO[Si](CCC#N)(OCC)OCC`, the call in assay [2] was inactive.
For `O=C1OC2(c3ccc(O)cc3Oc3cc(O)ccc32)c2ccccc21`, the result in [3] was inactive.
With `CC(C)Cc1ccccc1`, in assay [3], the call was inactive.
The same measure, in the same setting: next, `C=CC(=O)OCCCCCC`: “inactive”.
As for `CCCCOCCOCCO`, the compound was classed as inactive in assay [15] and in assay [16].
Consider `S=c1[nH][nH]c(=S)s1`, for which the compound was classed as inactive in assay [2] and in assay [3].
Turning to `Nc1ccc(N)c([N+](=O)[O-])c1`, the AC50 in assay [1] is 4.96 µM (active) and 1.02 µM (active).
`C[C@]12CC[C@@H]3c4ccc(O)cc4CC[C@H]3[C@@H]1CC[C@@H]2O`: the call in assay [14] was inactive.
`OCCN1CCOCC1`: the AC50 in assay [1] was 4.96 µM (active).
Take `CC(CO)c1ccccc1` (configuration not stated): the compound was called inactive in assay [3].
